{
  "source": "PubChem BioAssay (Tox21)",
  "note": "Records with an inconclusive call do not appear. Entries that show only a call come without a potency. Calls of active or inactive are those of the source. The call rests on the fitted dose curve; in most records, active means well fitted inhibition curve with a large enough effect in the signal ratio in the repeat runs, with a control signal flat; inconclusive means weak or mixed curves, or effect the other way; inactive means flat fitted curve, though single readings scatter; the % refers to the signal ratio. Potency means the concentration at half of the fitted maximal effect.",
  "data": [
    {"target": "D(2) dopamine receptor (Homo sapiens) (UniProt P14416)", "sequence (P14416 whole entry, looked up)": "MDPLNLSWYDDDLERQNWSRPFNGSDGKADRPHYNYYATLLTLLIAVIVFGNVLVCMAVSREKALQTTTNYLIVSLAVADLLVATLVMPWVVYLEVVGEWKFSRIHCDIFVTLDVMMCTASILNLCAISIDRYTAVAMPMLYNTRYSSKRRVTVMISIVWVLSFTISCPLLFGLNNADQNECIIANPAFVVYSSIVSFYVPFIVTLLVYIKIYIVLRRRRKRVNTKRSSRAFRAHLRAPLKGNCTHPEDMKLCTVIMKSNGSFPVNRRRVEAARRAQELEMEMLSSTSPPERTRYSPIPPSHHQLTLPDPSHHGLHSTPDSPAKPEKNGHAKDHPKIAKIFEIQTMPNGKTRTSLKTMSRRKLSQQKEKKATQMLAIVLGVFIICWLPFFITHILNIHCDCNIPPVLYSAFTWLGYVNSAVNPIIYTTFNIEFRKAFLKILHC", "test": "Dopamine D2 receptor (DRD2) small molecule antagonists, cell-based qHTS assay (AID 1963595)", "conditions": "HEK293-DRD2 cAMP HTRF antagonist mode; series mostly up to 92.4 µM", "method_in_brief": "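Antagonist mode in DRD2-HEK293 cells: after compound addition with 0.1 mM Ro20-1724, cells received quinpirole (12 nM) and NKH477 (200 nM) for 30 min at room temperature; HTRF cAMP read after 1 h detection.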", "values": [
      {"smiles": "CCCOc1ccc(S(=O)(=O)N2CCN(CC)CC2)cc1-c1nc2c(CC)n(Cc3ccccn3)nc2c(=O)[nH]1", "Potency": "inactive"},
      {"smiles": "COc1cc(Cl)c(OC)cc1N", "Potency": "inactive"},
      {"smiles": "Oc1ccccc1F", "Potency": "inactive"},
      {"smiles": "NCCCN1CCOCC1", "Potency": "inactive"},
      {"smiles": "CC(C)OC(=O)c1ccccc1C(=O)OC(C)C", "Potency": "inactive"},
      {"smiles": "CC1CC(OC(=O)C(O)c2ccccc2)CC(C)(C)N1C", "note": "(centres undefined)", "Potency": "inactive"},
      {"smiles": "CC(=O)N[C@@H](CCC(=O)O)C(=O)O", "Potency": "inactive"},
      {"smiles": "CC(=O)OCC(=O)[C@H]1CC[C@H]2[C@@H]3CCC4=CC(=O)CC[C@]4(C)[C@H]3CC[C@]12C", "Potency": "inactive"},
      {"smiles": "CCOc1ccc2nc(S(N)(=O)=O)sc2c1", "Potency": "inactive"},
      {"smiles": "O=C(O)c1ccc2cc(C(=O)O)ccc2c1", "Potency": "inactive"},
      {"smiles": "OCCc1ccncc1", "Potency": "inactive"},
      {"smiles": "CN1C(CSCC(F)(F)F)Nc2cc(Cl)c(S(N)(=O)=O)cc2S1(=O)=O", "note": "(centres undefined)", "Potency": "inactive"},
      {"smiles": "O=c1cc(O)c(Cl)c[nH]1", "Potency": "inactive"},
      {"smiles": "N#CCCNCCC#N", "Potency": "inactive"},
      {"smiles": "CN1CCC(=C2c3ccccc3CCc3cccnc32)CC1", "Potency": "29.8 µM (active)"},
      {"smiles": "CC(CC=O)CCCC(C)(C)O", "note": "(centres undefined)", "Potency": "inactive"},
      {"smiles": "COc1ccc(/C=N/NC(=O)c2ccncc2)cc1OC", "Potency": "inactive"},
      {"smiles": "CCOC(=O)CC(=O)c1ccccc1", "Potency": "inactive"},
      {"smiles": "CCOc1ccccc1OCCN[C@H](C)Cc1ccc(OC)c(S(N)(=O)=O)c1", "Potency": "1.19 µM (active)"},
      {"smiles": "O=C(NS(=O)(=O)/C=C/c1cccs1)c1ccc(F)cc1Br", "Potency": "inactive"},
      {"smiles": "CCCc1ccc(OC)cc1", "Potency": "inactive"},
      {"smiles": "CCCCCCC#CC(=O)OC", "Potency": "inactive"},
      {"smiles": "COC=O", "activity change, negative = inhibition": "-12.2% [at 8.38 µM] (inactive)"},
      {"smiles": "CCCCCCCCCCO[C@@H]1O[C@H](CO)[C@@H](O)[C@H](O)[C@H]1O", "Potency": "inactive"}
    ]}
  ]
}
